# Where “and” joins values, the source holds several entries; their conditions need not be identical. Equal values may be shown once. Results filed as inconclusive are left out. A call without a number means that no potency is given here. Some compounds were tested as several samples or in several runs, with calls that do not always agree. Calls of active or inactive are those of the source. Unless noted, the call rests on the fitted dose curve; in most records, active means well fitted curve in the direction sought with a large enough effect in the repeat runs; inconclusive means weak or mixed curves; inactive means no such curve, though single readings can be large; an effect the other way counts as inactive or inconclusive.
# Legend:
# [1] = qHTS assay to identify small molecule antagonists of the retinoic acid receptor (RAR) signaling pathway (AID 1159552; further: nearly all actives have a fitted effect of over 50% in size); conditions: C3RL4 RARE luciferase reporter, retinol-stimulated, 6 h; series mostly up to 92.4 µM
# Summary of the method: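 Luminescent RARE reporter read-out in C3RL4 cells: 6 hr co-treatment at 37 C of test compounds with retinol at 1 uM final. Cells plated overnight beforehand; luciferase reagent incubated 30 min at room temperature before reading.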
# [2] = qHTS assay to identify small molecule agonists of the retinoic acid receptor (RAR) signaling pathway (AID 1159553); conditions: C3RL4 RARE luciferase reporter, agonist, 6 h; activation: at 73.3 µM (top of the series) unless noted
# Summary of the method: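 Agonist activity was scored in C3RL4 cells bearing a retinoic acid response element luciferase construct. Cells were treated with compounds for 6 hr at 37 C, and luciferase signal was measured as luminescence.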
# [3] = qHTS assay to identify small molecule antagonists of the estrogen related receptor (ERR) signaling pathway from Tox21 library - cell viability counter screen (AID 1224834); conditions: ERR reporter cells viability, CellTiter-Fluor, 17.5 h; series mostly up to 92.4 µM; further: nearly all actives have a fitted effect of over 30% in size; further: potency means the concentration at half of the fitted maximal effect
# Summary of the method: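 Cytotoxicity of test substances is gauged in the same ERR cells used for the antagonist screen, after 17.5 h of compound treatment at 37 C, by CellTiter-Fluor fluorescence measured after 30 min.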
# [4] = target: Luciferin 4-monooxygenase (Photinus pyralis) (UniProt P08659); assay: qHTS assay to identify small molecule inhibitors of firefly luciferase (AID 1224835); further: nearly all actives have a fitted effect of over 25% in size; further: potency means the concentration at half of the fitted maximal effect; conditions: purified P. pyralis luciferase, luminescence inhibition; series mostly up to 115 µM
# Luciferin 4-monooxygenase (Photinus pyralis), sequence (P08659 whole entry, looked up): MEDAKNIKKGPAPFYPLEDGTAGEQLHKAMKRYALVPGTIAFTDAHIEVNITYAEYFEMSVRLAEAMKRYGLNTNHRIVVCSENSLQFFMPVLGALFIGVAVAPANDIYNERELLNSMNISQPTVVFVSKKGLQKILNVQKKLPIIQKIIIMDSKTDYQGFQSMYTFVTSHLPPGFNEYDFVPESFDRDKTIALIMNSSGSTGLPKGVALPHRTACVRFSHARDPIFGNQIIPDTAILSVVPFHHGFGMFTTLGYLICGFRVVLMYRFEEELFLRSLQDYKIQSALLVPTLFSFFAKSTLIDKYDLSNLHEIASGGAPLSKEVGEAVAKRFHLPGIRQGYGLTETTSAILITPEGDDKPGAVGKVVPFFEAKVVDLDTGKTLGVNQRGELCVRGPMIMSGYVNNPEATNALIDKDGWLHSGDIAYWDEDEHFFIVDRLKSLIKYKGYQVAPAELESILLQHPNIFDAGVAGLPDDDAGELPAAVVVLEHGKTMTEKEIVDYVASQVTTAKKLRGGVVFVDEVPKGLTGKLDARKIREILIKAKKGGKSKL
# Summary of the method: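 Biochemical qHTS: compounds run as interplate titrations against purified firefly enzyme, with D-luciferin and ATP each at its KM concentration. Light output recorded by CCD imaging.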
# [5] = qHTS assay to identify small molecule agonists of the constitutive androstane receptor (CAR) signaling pathway - cell viability counter screen (AID 1224836); conditions: HepG2-CYP2B6-hCAR viability, CellTiter-Fluor, 23 h, PK11195 added to every well; series mostly up to 92.4 µM; further: nearly all actives have a fitted effect of over 45% in size
# Summary of the method: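 Cell viability multiplexed with the CAR agonist screen: CellTiter-Fluor fluorescence after 23 hr at 37 C. HepG2-CYP2B6-hCAR cells got compounds at 15 concentrations with PK11195 at 0.75 uM final.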
# [6] = target: Nuclear receptor subfamily 1 group I member 3 (Homo sapiens) (UniProt Q14994); assay: qHTS assay to identify small molecule antagonists of the constitutive androstane receptor (CAR) signaling pathway (AID 1224838); conditions: HepG2-CYP2B6-hCAR luciferase, CITCO-stimulated, 24 h; series mostly up to 92.4 µM; further: nearly all actives have a fitted effect of over 40% in size
# Nuclear receptor subfamily 1 group I member 3 (Homo sapiens), sequence (Q14994 whole entry, looked up): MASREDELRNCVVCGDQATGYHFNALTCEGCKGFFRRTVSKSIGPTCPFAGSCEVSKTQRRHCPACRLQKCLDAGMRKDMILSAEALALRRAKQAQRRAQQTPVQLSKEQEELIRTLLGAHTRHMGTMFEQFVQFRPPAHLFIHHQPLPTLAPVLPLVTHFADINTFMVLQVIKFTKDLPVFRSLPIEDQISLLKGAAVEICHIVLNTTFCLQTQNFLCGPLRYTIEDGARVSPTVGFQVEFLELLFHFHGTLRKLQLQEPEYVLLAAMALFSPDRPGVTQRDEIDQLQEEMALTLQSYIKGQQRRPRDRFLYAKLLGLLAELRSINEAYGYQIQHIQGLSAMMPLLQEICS
# Summary of the method: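 Compounds were titrated across 15 concentrations onto HepG2 cells double-stably expressing hCAR and a CYP2B6-2.2kb reporter, together with 50 nM CITCO (final). After 24 h at 37 C, luciferase activity was measured by luminescence.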
# [7] = target: Nuclear receptor subfamily 1 group I member 3 (Homo sapiens) (UniProt Q14994); assay: qHTS assay to identify small molecule agonists of the constitutive androstane receptor (CAR) signaling pathway (AID 1224839); conditions: HepG2 hCAR CYP2B6-luciferase, agonist mode, 24 h; series mostly up to 92.4 µM; further: nearly all actives have a fitted effect of over 15% in size; further: potency means the concentration at half of the fitted maximal effect;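 on activation: HepG2 cells stably carrying human CAR and a CYP2B6 luciferase reporter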
# Summary of the method: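 Luminescent ONE-Glo read-out after 24 hr, 37 C exposure of double-stable HepG2-CYP2B6-hCAR reporter cells to a 15-point compound series, in the presence of 0.75 uM PK11195 (final).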
# [8] = qHTS assay to identify small molecule antagonists of the estrogen related receptor signaling pathway with the pleiotropic PPARgamma coactivator (PGC) from Tox21 10K library (AID 1224841; call rule not given here; further: actives are mostly falling curves and most rising ones were filed inactive; nearly all actives have a fitted effect of over 50% in size; further: potency means the concentration at half of the fitted maximal effect); conditions: PGC/ERR reporter cell line, ONE-Glo luciferase, 18 h; series mostly up to 92.4 µM
# Summary of the method: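 Antagonism in this quantitative HTS is taken from loss of luciferase signal in PGC/ERR cells. Cells (2,000/well) are treated with compounds in DMSO after a 6 h settling period and read by One-Glo luminescence after 18 h.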
# [9] = qHTS assay to identify small molecule agonists of the estrogen related receptor signaling pathway with the pleiotropic PPARgamma coactivator (PGC) from Tox21 10K library (AID 1224842); conditions: PGC/ERR reporter cell line, luciferase ONE-Glo, 18 h; series mostly up to 92.4 µM; further: nearly all actives have a fitted effect of over 15% in size
# Summary of the method: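 PGC/ERR reporter cell line, 2,000 cells per well, incubated 6 h at 37 C before 23 nL compound in DMSO was added. After 18 h at 37 C, One-Glo luminescence read following 30 min at room temperature.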
# [10] = qHTS assay to identify small molecule agonists of the RXR signaling pathway - cell viability counter screen (AID 1159529); conditions: RXR-alpha-bla HEK293T viability, CellTiter-Glo, 16 h; series mostly up to 76.8 µM; further: nearly all actives have a fitted effect of over 50% in size
# Summary of the method: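 CellTiter-Glo luminescence gave viability in the wells also read for beta-lactamase. Cells (RXR-alpha-UAS-bla HEK 293T, 2% charcoal-stripped FBS medium) had 5 hr plating, then 16 hr compound exposure at 37 C; tetraoctyl ammonium bromide served as positive control.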
# [11] = qHTS assay to identify small molecule antagonists of the estrogen related receptor signaling pathway with the pleiotropic PPARgamma coactivator (PGC) from Tox21 10K library - cell viability counter screen (AID 1224840; active means well fitted cell-killing curve with a large enough effect in the repeat runs, not every such curve was filed as active; further: nearly all actives have a fitted effect of over 40% in size); conditions: PGC/ERR reporter cells viability, CellTiter-Fluor, 17.5 h; series mostly up to 92.4 µM
# Summary of the method: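 Step one, plate 2,000 PGC/ERR cells per well; step two, incubate 6 h at 37 C/5% CO2; step three, pin-transfer compounds; step four, incubate 17.5 h; step five, add CellTiter-Fluor and read fluorescence after 30 min.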
# [12] = target: Thyrotropin receptor (Homo sapiens) (UniProt P16473); assay: qHTS assay to identify small molecule agonists of the thyroid stimulating hormone receptor (TSHR) signaling pathway (AID 1224843; calls by dose curve; further: nearly all actives have a fitted effect of over 45% in size); conditions: TSHR-HEK293 cells, cAMP HTRF, agonist mode, 30 min; series mostly up to 92.4 µM
# Thyrotropin receptor (Homo sapiens), sequence (P16473 whole entry, looked up): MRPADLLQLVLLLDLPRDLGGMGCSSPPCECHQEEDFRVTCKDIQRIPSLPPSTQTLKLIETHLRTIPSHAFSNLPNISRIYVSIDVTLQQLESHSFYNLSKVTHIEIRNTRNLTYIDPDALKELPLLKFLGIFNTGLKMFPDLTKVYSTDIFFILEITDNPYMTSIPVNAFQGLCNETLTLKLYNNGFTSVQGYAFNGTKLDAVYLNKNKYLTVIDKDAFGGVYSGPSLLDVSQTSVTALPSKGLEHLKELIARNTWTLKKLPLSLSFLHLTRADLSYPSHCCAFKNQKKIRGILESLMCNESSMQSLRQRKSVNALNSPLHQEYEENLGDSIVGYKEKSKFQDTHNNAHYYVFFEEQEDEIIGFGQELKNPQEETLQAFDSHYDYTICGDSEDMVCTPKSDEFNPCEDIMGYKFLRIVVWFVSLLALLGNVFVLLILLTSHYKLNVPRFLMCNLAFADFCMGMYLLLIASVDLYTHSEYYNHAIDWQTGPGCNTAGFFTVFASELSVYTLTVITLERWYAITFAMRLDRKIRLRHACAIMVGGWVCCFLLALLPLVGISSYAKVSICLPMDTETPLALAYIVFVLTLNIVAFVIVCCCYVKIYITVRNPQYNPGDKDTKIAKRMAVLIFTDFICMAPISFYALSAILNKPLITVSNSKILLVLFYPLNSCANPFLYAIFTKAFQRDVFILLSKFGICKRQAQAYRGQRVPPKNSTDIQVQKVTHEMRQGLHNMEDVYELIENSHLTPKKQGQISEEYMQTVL
# Summary of the method: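 TSHR-HEK293 cells in agonist mode, 30 min room-temperature step, then cAMP measured by competitive HTRF (cAMP-d2 with anti-cAMP cryptate) after 1 h at room temperature. Tested at 15 concentrations in triplicate.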
# [13] = qHTS assay to identify small molecule antagonists of the estrogen related receptor (ERR) signaling pathway - cell viability counter screen (AID 1224818); conditions: ERR reporter cell line viability counter screen; series mostly up to 46.1 µM;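 further: viability measured after 17.5 h of compound exposure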
# Summary of the method: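 Cells carrying the ERR pathway reporter were seeded and incubated for 6 hours before compound addition. After a 17.5-hour exposure at 37 C, live-cell protease activity was measured by CellTiter-Fluor fluorescence following 30 minutes of incubation.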
# [14] = qHTS assay to identify small molecule antagonists of the estrogen related receptor signaling pathway with the pleiotropic PPARgamma coactivator (PGC) cell viability counter screen (AID 1224822;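 further: viability read after 17.5 h compound exposure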); conditions: ERR/PGC reporter cell line viability counter screen; series mostly up to 46.1 µM
# Summary of the method: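 Seed PGC/ERR cells (2,000/well); incubate 6 h at 37 C/5% CO2; pin-transfer compounds in DMSO; incubate 17.5 h at 37 C; add CellTiter-Fluor; after 30 min read fluorescence.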
# [15] = qHTS assay to identify small molecule antagonists of the constitutive androstane receptor (CAR) signaling pathway - cell viability counter screen (AID 1224837); conditions: HepG2-CYP2B6-hCAR viability, CellTiter-Fluor, 23 h, co-treated with 50 nM CITCO; series mostly up to 92.4 µM; further: nearly all actives have a fitted effect of over 45% in size
# Summary of the method: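 Multiplexed cytotoxicity read-out for the CAR antagonist screen: double-stable HepG2-CYP2B6-hCAR cells co-treated with 50 nM CITCO (final) and compound over 15 concentrations, incubated 23 hr, then assessed by CellTiter-Fluor fluorescence.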
Compound,Potency [1],Potency [2],Potency [3],Potency [4],Potency [5],Potency [6],Potency [7],Potency [8],Potency [9],Potency [10],Potency [11],Potency [12],outcome [13],Potency [14],Potency [15]
COc1ccc2cc3[n+](cc2c1OC)CCc1cc2c(cc1-3)OCO2,inactive,inactive,27.5 µM (active),inactive,inactive,inactive,inactive,3.88 µM (active) and 7.5 µM (active),inactive,,,,,,
NC(N)=S,,,inactive,inactive,inactive,inactive,,,,inactive,inactive,inactive,,,
Cc1cc(C)cc(O)c1,inactive,inactive,inactive,inactive,inactive,inactive,inactive,inactive,inactive,inactive,inactive,inactive,,,
CCN(CC)CCNC(=O)c1ccc(N)cc1,,,inactive,inactive,inactive,,,,,inactive,,inactive,inactive,inactive,inactive
CCCCCCCCO,inactive,inactive,inactive,inactive,inactive,inactive,,,,inactive,inactive,inactive,,,
O=C1O[C@H]([C@H](O)CO)C(O)=C1O,,,inactive,inactive,inactive,inactive,,,,inactive,inactive,inactive,,,inactive
Nc1cccc(C(F)(F)F)c1,inactive,inactive,inactive,inactive,inactive,,,inactive,inactive,inactive,inactive,inactive,,,
CCCCCCCCCCCCCC(=O)O,,,inactive,50.1 µM (active),inactive,inactive,inactive,inactive,inactive,inactive,,inactive,,,
Cc1ncc(CO)c(CO)c1O,,,inactive,inactive,inactive,,,,,inactive,inactive,inactive,,,
CCCCC(CC)COC(=O)c1ccc(C(=O)OCC(CC)CCCC)cc1 (stereo not given),inactive,inactive,inactive,inactive,inactive,,,inactive,inactive,inactive,inactive,,,,inactive
N[C@@H](Cc1cc(I)c(Oc2ccc(O)c(I)c2)c(I)c1)C(=O)O,,,inactive,inactive,inactive,,inactive and 56.7 µM (active),,,inactive,inactive,inactive,,,inactive
C[Si](C)(C)N[Si](C)(C)C,inactive,inactive,inactive,inactive,inactive,inactive,inactive,,,inactive,inactive,inactive,,,inactive
CCn1cc(C(=O)O)c(=O)c2cc3c(cc21)OCO3,,,inactive,inactive,inactive,,,,,inactive,,inactive,inactive,inactive,
OCC(O)CS (stereo not given),inactive,inactive,inactive,inactive,inactive,inactive,inactive,,,inactive,,inactive,,,
CC1(C)[C@@H](O[C@H]2O[C@H](C(=O)O)[C@@H](O)[C@H](O)[C@H]2O[C@@H]2O[C@H](C(=O)O)[C@@H](O)[C@H](O)[C@H]2O)CC[C@]2(C)[C@H]3C(=O)C=C4[C@@H]5C[C@@](C)(C(=O)O)CC[C@]5(C)CC[C@@]4(C)[C@]3(C)CC[C@@H]12,,inactive,inactive,inactive,inactive,inactive,,,,inactive,inactive,inactive,,,inactive
CC/C=C(\C(=O)N[C@@H]1C(=O)N2C(C(=O)OCOC(=O)C(C)(C)C)=C(COC(N)=O)CS[C@H]12)c1csc(N)n1,inactive,inactive,inactive,inactive,inactive,inactive,,,,inactive,inactive,inactive,,,
COc1c2ccoc2cc2oc(=O)ccc12,inactive,inactive,inactive,inactive,inactive,inactive,,,,inactive,inactive,inactive,,,inactive
O=C(O)C1=NN(c2ccc(S(=O)(=O)O)cc2)C(=O)C1,inactive,inactive,inactive,inactive,inactive,,,,,inactive,inactive,inactive,,,inactive
